Measurements taken from the supplement of paper PMC6288085.
Where a name gives a salt, the structure may show the parent alone. ± gives the uncertainty stated by the source.

tested on: Caenorhabditis elegans N2; assay: food intake (mean delta OD600 / animal over 72 h) with 50 uM loxapine co-treatment (OD600 units per animal); higher = more food eaten (less suppression of loxapine-induced hyperphagia); details: first compound 33 µM, loxapine concentration 50 µM
Method: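 C. elegans N2 adults (FUDR-sterilised, day 1) in 96-well plates fed gamma-irradiated bacteria. Each library drug (MedChemExpress FDA-approved library) at 33 uM was combined with loxapine at 50 uM. Food intake was measured as bacterial clearance: the change in OD600 from day 1 to 72 h, normalised per animal (mean over 14-21 wells of about 10-12 worms). Drugs flagged for bacterial lysis or sickness were excluded by the authors.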

`CCOc1ccccc1OCCN[C@H](C)Cc1ccc(OC)c(S(N)(=O)=O)c1` [tamsulosin] + CN1CCN(C2=Nc3ccccc3Oc3ccc(Cl)cc32)CC1 [loxapine] and `CC(CCc1ccccc1)NCC(O)c1ccc(O)c(C(N)=O)c1` (centres undefined) [labetalol (hydrochloride)] + CN1CCN(C2=Nc3ccccc3Oc3ccc(Cl)cc32)CC1 [loxapine] are within error of each other in food intake: 0.022 ± 0.0032 for the first, 0.0213 ± 0.0075 for the second.

`Cc1cn([C@@H]2C[C@@H](O)[C@H](CO)O2)c(=O)[nH]c1=O` [telbivudine] + CN1CCN(C2=Nc3ccccc3Oc3ccc(Cl)cc32)CC1 [loxapine] and `O=c1[nH]c(=O)n([C@H]2C[C@H](O)[C@@H](CO)O2)cc1I` [idoxuridine] + CN1CCN(C2=Nc3ccccc3Oc3ccc(Cl)cc32)CC1 [loxapine] are within error of each other in food intake: 0.0219 ± 0.0023 for the first, 0.0176 ± 0.0026 for the second.

`O=C1N=C(O)NC1(c1ccccc1)c1ccccc1` [phenytoin (sodium)] + CN1CCN(C2=Nc3ccccc3Oc3ccc(Cl)cc32)CC1 [loxapine] and `CN1CC(=O)N2[C@H](c3ccc4c(c3)OCO4)c3[nH]c4ccccc4c3C[C@@H]2C1=O` [tadalafil] + CN1CCN(C2=Nc3ccccc3Oc3ccc(Cl)cc32)CC1 [loxapine] are within error of each other in food intake: 0.0233 ± 0.0031 for the first, 0.0236 ± 0.0034 for the second.

`[F-].[Na+]` [sodium fluoride] + CN1CCN(C2=Nc3ccccc3Oc3ccc(Cl)cc32)CC1 [loxapine] and `CC(C)(Oc1ccc(CCNC(=O)c2ccc(Cl)cc2)cc1)C(=O)O` [bezafibrate] + CN1CCN(C2=Nc3ccccc3Oc3ccc(Cl)cc32)CC1 [loxapine] are within error of each other in food intake: 0.0241 ± 0.0018 for the first, 0.0212 ± 0.0034 for the second.

In the case of `CCCCNc1ccc(C(=O)OCCN(C)C)cc1` [tetracaine (hydrochloride)] + CN1CCN(C2=Nc3ccccc3Oc3ccc(Cl)cc32)CC1 [loxapine], the food intake is reported as 0.0236 ± 0.0037.
